APOBEC3G inh – blocks human APOBEC3G single-stranded DNA deamination. inhibition, % at 20 µM. 0.28% of 330,000 active. recombinant A3G, ssDNA deamination FAM/TAMRA fluorescence. Q9HC16;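 active means inhibition of at least 40% at 20 µM, with no more than 30% in the related APOBEC3A deaminase screen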;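 further: plate controls were DMSO wells with A3G for no effect and wells lacking A3G enzyme for full effect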
A3A deaminase – human APOBEC3A DNA deaminase inhibition. P31941. recombinant A3A, FAM/TAMRA ssDNA deamination fluorescence. 0.41% of 330,000 active. inhibition, % at 20 µM;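 active means at least 40% inhibition at 20 µM here, with at most 30% in a related deaminase screen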;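 further: plate controls were A3A with DMSO for no effect and wells lacking A3A enzyme for full effect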
Target sequence (P31941 whole entry, looked up): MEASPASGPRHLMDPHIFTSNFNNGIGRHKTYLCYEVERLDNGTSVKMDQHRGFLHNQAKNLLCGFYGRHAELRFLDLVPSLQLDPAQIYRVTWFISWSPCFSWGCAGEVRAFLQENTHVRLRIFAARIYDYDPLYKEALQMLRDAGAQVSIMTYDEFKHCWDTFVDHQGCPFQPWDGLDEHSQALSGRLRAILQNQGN
esBAF inh – blocks esBAF chromatin remodeling in mouse ES cells; AID 602393; reporter increase, % at 12.5 µM; 2% of 350,000 active; Bmi1-luciferase knock-in reporter, 24 h; 100% = twice the neutral-well signal; in the data active means activation above about 40%;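 further: 0% = median of the plate's neutral control wells and 100% = double that signal; a rise in the Bmi1 reporter signal indicates esBAF inhibition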
MITF act – activators of MITF-driven TRPM1 promoter activity in SK-MEL-5 cells; activation, % at 12.5 µM; 0.75% of 300,000 active; AID 588334; SK-MEL-5 TRPM1-promoter luciferase, 24 h; % of positive control, neutral wells = 0;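 active means mean activation of at least 80% with every replicate also reaching 80%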;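 further: 0% = neutral control wells and 100% = parthenolide positive control wells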
Wnt act – activators of Wnt/beta-catenin signaling. Wnt/beta-catenin reporter cell assay, activator, plate reader. activation, % at 9.35 µM. 1.2% of 300,000 active. AID 743398; in the data active means activation above about 30%, passing the limit was not always enough;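 further: 0% = neutral control wells and 100% = positive control wells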
PHOSPHO1 inh – inhibitors of human PHOSPHO1 phosphatase | Q8TCT1 | inhibition, % at 13.3 µM | recombinant PHOSPHO1, absorbance phosphatase assay | 1.1% of 290,000 active | AID 1565; in the data active means inhibition above about 60%
A3G conf – confirmation of human APOBEC3G DNA deaminase inhibitors; shares compounds with APOBEC3G inh; AID 493152; inhibition, % at 20 µM; recombinant A3G ssDNA deaminase, UDG/FAM-TAMRA fluorescence; 72% of 890 active;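 active means inhibition reaching a set limit in any replicate at 20 µM, the limit being 80% of the first screen's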
UDG A3G counter – inhibits E. coli UDG, flagging false APOBEC3G inhibitors; UDG counterscreen, FAM/TAMRA oligo fluorescence; 710 tested, under 10 active; inhibition, % at 20 µM; shares compounds with APOBEC3G inh; AID 504715;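 active means compounds giving 40% or more inhibition at 20 µM in any one of the three replicates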;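 further: plate controls were DMSO wells with UDG and oligo for no effect and DMSO wells lacking both for full effect; inhibitors lower the FAM signal released by uracil excision and alkaline cleavage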
Target sequence (P12295 whole entry, looked up): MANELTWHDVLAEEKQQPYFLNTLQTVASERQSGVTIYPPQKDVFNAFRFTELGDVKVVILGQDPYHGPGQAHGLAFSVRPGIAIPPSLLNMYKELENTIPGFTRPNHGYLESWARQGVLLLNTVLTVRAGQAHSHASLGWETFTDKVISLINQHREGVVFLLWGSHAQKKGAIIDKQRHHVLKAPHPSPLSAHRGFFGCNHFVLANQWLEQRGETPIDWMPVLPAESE
Active calls of the source: *. Only some compounds are listed: those with a hit (about 3.6% of all), similar ones and a draw of the others.

Screening O=C(Cc1cccs1)Nc1nc2c(ccc3ccccc32)s1 returned APOBEC3G inh -3, A3A deaminase -1, MITF act -7 and PHOSPHO1 inh -40.
Screening O=C(Nc1nc(-c2ccc3c(c2)OCCO3)cs1)c1ccco1 returned APOBEC3G inh 4, A3A deaminase 2, esBAF inh -3, MITF act 54, Wnt act inconclusive and PHOSPHO1 inh 10.
`S=c1[nH]nc(-c2ccco2)n1/N=C/c1ccccc1Cl` gave APOBEC3G inh 45*, A3A deaminase -5, MITF act 13, Wnt act -4, PHOSPHO1 inh 38, A3G conf 37* and UDG A3G counter 3.
For CN1C(=O)c2cc(NC(=O)c3ccc(F)c(F)c3)ccc2OC[C@@H]2O[C@@H](CC(=O)N3CCCCC3)CC[C@@H]21 the results were esBAF inh 12.
`c1ccc(N2CCN(c3cnc4ccccc4n3)CC2)cc1` gave APOBEC3G inh 29, A3A deaminase 10, esBAF inh -2, MITF act 55 and PHOSPHO1 inh -11.
`CCN(CC)c1ccc(NC(=O)COc2ccccc2C)cc1S(=O)(=O)Nc1ccccc1OC` gave APOBEC3G inh 50*, A3A deaminase 4, MITF act 0, Wnt act -6, PHOSPHO1 inh -16, A3G conf 61* and UDG A3G counter 3.
`CCN1C(=O)Nc2cccc3cccc1c23` gave APOBEC3G inh -5, A3A deaminase -5 and Wnt act -14.
Screening COc1ccc(C2NC(=S)N3C(c4ccc(OC)cc4)NC(=S)N23)cc1 (stereo not drawn) returned APOBEC3G inh 45*, A3A deaminase -3, esBAF inh 39, MITF act 11, PHOSPHO1 inh 98*, A3G conf 34* and UDG A3G counter -3.
Screening CO[C@H]1CN(C)C(=O)c2cc(NC(=O)C3CC3)ccc2OC[C@@H](C)N(C(=O)c2ccncc2)C[C@@H]1C returned esBAF inh -3.
`CCCCN(CCCC)C(=O)c1sc2nc(N3CCOCC3)c3c(c2c1N)CCCC3` gave APOBEC3G inh 42*, A3A deaminase -1, Wnt act -2, PHOSPHO1 inh -38, A3G conf -10 and UDG A3G counter -2.
For COc1ccccc1/C=C/C=N/n1c(-c2ccncc2)n[nH]c1=S the results were APOBEC3G inh 47*, A3A deaminase -6, MITF act 15, PHOSPHO1 inh 79*, A3G conf 80* and UDG A3G counter 4.
O=C(Nc1ccccc1)c1cccc(N2C(=O)CCC2=O)c1 was read as APOBEC3G inh -5, A3A deaminase -3, esBAF inh 19, MITF act -3, Wnt act -1 and PHOSPHO1 inh -11.
For O=C(C[C@@H]1CC[C@@H]2[C@H](COC[C@H](O)CN2CCC(F)(F)F)O1)NCC1CCCCC1 the results were esBAF inh 4.
For COc1cccc(C#Cc2cnc3c(c2)C(=O)N([C@@H](C)CO)C[C@@H](C)[C@@H](CN(C)C(=O)C2CCC2)O3)c1 the results were esBAF inh 4.
c1cncc(-c2nnc(-c3cccnc3)nn2)c1 was read as APOBEC3G inh 44*, A3A deaminase 7, esBAF inh 0, Wnt act 6, PHOSPHO1 inh 66*, A3G conf 22* and UDG A3G counter -1.
`Cc1cc(-c2n[nH]c(=S)n2/N=C/C=C/c2ccccc2)n[nH]1` gave APOBEC3G inh 46*, A3A deaminase -2, MITF act -5, Wnt act -5, PHOSPHO1 inh 49, A3G conf 72* and UDG A3G counter 1.
For Cc1ccc(-n2sc3ccccc3c2=O)cc1S(=O)(=O)N1CCCCC1 the results were APOBEC3G inh 75*, A3A deaminase 1, esBAF inh 33, MITF act -4, Wnt act -7, PHOSPHO1 inh 30 and A3G conf 73*.

High-throughput results (PubChem BioAssay)
